{"source": "the supplement of paper PMC13380429", "data": [{"test_system": "Vero E6 infected with SARS-CoV-2", "test": "morphology score (similarity to uninfected cells); higher = more like uninfected cells", "settings": "24 h", "values": [{"smiles": "Cc1ccccc1C(OCCN(C)C)c1ccccc1", "note": "(stereo unspecified) [orphenadrine] (10 µM)", "morphology score": 0.316}, {"smiles": "O=C(NCC(=O)N1CCCC1)Nc1ccc2cnccc2c1", "note": "(10 µM)", "morphology score": 0.182}, {"smiles": "CCC(=O)OCC(=O)[C@@]1(OC(=O)CC)[C@@H](C)C[C@H]2[C@@H]3CCC4=CC(=O)C=C[C@]4(C)[C@@]3(F)[C@@H](O)C[C@@]21C", "note": "(10 µM)", "morphology score": 0.138}, {"smiles": "NC[C@H]1O[C@H](O[C@H]2[C@H](O)[C@@H](O[C@H]3O[C@H](CO)[C@@H](O)[C@H](N)[C@H]3O)[C@H](N)C[C@@H]2N)[C@H](N)C[C@@H]1O", "note": "[tobramycin] (10 µM)", "morphology score": 0.095}, {"smiles": "O=C[C@H](O)[C@@H](O)[C@H](O)CO", "note": "[xylose] (10 µM)", "morphology score": -0.0367}, {"smiles": "CCCCCCCCCCCCCCCC[N+](C)(C)CCN(Cc1ccc(OC)cc1)c1ncccn1", "note": "[thonzonium] (10 µM)", "morphology score": -0.372}, {"smiles": "Cc1[nH]c2ccc(F)cc2c1-c1nc2c3cccnc3c3ncccc3c2[nH]1", "note": "(10 µM)", "morphology score": 0.21}, {"smiles": "CC[C@H]1OC(=O)[C@H](C)[C@@H](O[C@H]2C[C@@](C)(OC)[C@@H](O)[C@H](C)O2)[C@H](C)[C@@H](O[C@@H]2O[C@H](C)C[C@H](N(C)C)[C@H]2O)[C@](C)(O)C[C@@H](C)CN(C)[C@H](C)[C@@H](O)[C@]1(C)O", "note": "[azithromycin] (10 µM)", "morphology score": 0.236}, {"smiles": "CC(=O)O[C@H]1C[C@@]2(C)[C@@H](C[C@@H](O)[C@H]3[C@@]4(C)CC[C@@H](O)[C@@H](C)[C@@H]4CC[C@@]32C)/C1=C(\\CCC=C(C)C)C(=O)O", "note": "[fusidic-acid] (10 µM)", "morphology score": 0.063}, {"smiles": "CN1C[C@H](C(=O)N[C@]2(C)O[C@@]3(O)[C@@H]4CCCN4C(=O)[C@H](Cc4ccccc4)N3C2=O)C[C@@H]2c3cccc4[nH]cc(c34)C[C@H]21", "note": "[dihydroergotamine] (10 µM)", "morphology score": -0.0107}, {"smiles": "C=CCSCC1Nc2cc(Cl)c(S(N)(=O)=O)cc2S(=O)(=O)N1", "note": "(stereo unspecified) [althiazide] (10 µM)", "morphology score": -0.00232}, {"smiles": "NC[C@@](O)(c1ccc(Cl)cc1)c1ccc(-c2cn[nH]c2)cc1", "note": "(10 µM)", "morphology score": 0.174}, {"smiles": "CN1c2cc3c(cc2N=C(c2ccc(C(=O)O)cc2)c2ccccc21)C(C)(C)CCC3(C)C", "note": "(0.833333 µM)", "morphology score": -0.141}, {"smiles": "CC(O)CC(=O)O", "note": "(stereo not drawn) [beta-hydroxybutyrate] (10 µM)", "morphology score": -0.0603}, {"smiles": "O=C(O)Cn1c(C(=O)Nc2nc(-c3ccccc3Cl)cs2)cc2ccccc21", "note": "(10 µM)", "morphology score": 0.162}, {"smiles": "O=C(NOCCO)c1ccc2cncn2c1Nc1ccc(I)cc1F", "note": "(0.833333 µM)", "morphology score": -0.298}, {"smiles": "COC(=O)N[C@H](C(=O)N1CCC[C@H]1c1nc(-c2ccc3c(c2)O[C@@H](c2ccccc2)n2c-3cc3cc(-c4c[nH]c([C@@H]5CCCN5C(=O)[C@@H](NC(=O)OC)C(C)C)n4)ccc32)c[nH]1)C(C)C", "note": "[elbasvir] (10 µM)", "morphology score": -0.17}, {"smiles": "O=C(Oc1ccc([N+](=O)[O-])cc1)N1CCC(C(O)(c2ccc3c(c2)OCO3)c2ccc3c(c2)OCO3)CC1", "note": "(10 µM)", "morphology score": 0.0091}, {"smiles": "CC(=O)Oc1ccccc1C(=O)Nc1ncc([N+](=O)[O-])s1", "note": "[nitazoxanide] (10 µM)", "morphology score": 0.224}, {"smiles": "CN1CCCC(n2nc(Cc3ccc(Cl)cc3)c3ccccc3c2=O)CC1", "note": "(stereo unspecified) [azelastine] (10 µM)", "morphology score": 0.458}, {"smiles": "CC[N+](C)(CC)CCC[n+]1c(-c2ccccc2)c2cc(N)ccc2c2ccc(N)cc21", "note": "[propidium-iodide] (10 µM)", "morphology score": 0.271}, {"smiles": "CCOC(=O)C1=C[C@]2(CC)CCCN3CCc4c(n1c1ccccc41)[C@@H]32", "note": "[vinpocetine] (10 µM)", "morphology score": 0.176}, {"smiles": "CC(C)(C)c1cc(C(=O)/C(C#N)=N/Nc2cccc(Cl)c2)no1", "note": "(10 µM)", "morphology score": -0.0513}, {"smiles": "CC(=O)Oc1c(C)cc(OCC(O)CNC(C)C)c(C)c1C", "note": "(stereo unspecified) [metipranolol] (10 µM)", "morphology score": -0.0461}, {"smiles": "CC(ONC(=O)c1cc(C(F)(F)F)cc(C(F)(F)F)c1)C(=O)Nc1ccc(Cl)cc1", "note": "(stereo unspecified) (10 µM)", "morphology score": 0.227}, {"smiles": "COc1ccc(CCO[C@@H]2CCCC[C@H]2N2CC[C@@H](O)C2)cc1OC", "note": "[vernakalant] (10 µM)", "morphology score": 0.109}, {"smiles": "Cc1oc(=O)oc1COC(=O)C1=C([C@H]2CCCO2)S[C@@H]2[C@@H]([C@@H](C)O)C(=O)N12", "note": "[faropenem-medoxomil] (10 µM)", "morphology score": -0.119}]}, {"test_system": "Vero E6 infected with SARS-CoV-2", "test": "SARS-CoV-2 infection rate relative to infected DMSO; higher = more infection, active = 60 or less", "settings": "24 h", "values": [{"smiles": "COc1cc(N)cn[n+]1-c1ccccc1", "note": "[amezinium] (10 µM)", "SARS-CoV-2 infection rate": "100% (inactive)"}, {"smiles": "CCN1CCN(Cc2ccc(-c3cc4c(N[C@H](C)c5ccccc5)ncnc4[nH]3)cc2)CC1", "note": "(10 µM)", "SARS-CoV-2 infection rate": "124% (inactive)"}, {"smiles": "CN(C[C@@H]1COCCO1)S(=O)(=O)Nc1ccc2ccc3ncc(-c4cnn(C)c4)cc3c(=O)c2c1", "note": "(0.833333 µM)", "SARS-CoV-2 infection rate": "111% (inactive)"}, {"smiles": "OC[C@H]1O[C@@H](OCCc2ccc(O)cc2)[C@H](O)[C@@H](O)[C@@H]1O", "note": "[salidroside] (10 µM)", "SARS-CoV-2 infection rate": "116% (inactive)"}, {"smiles": "O=C1[O][SbH]23[O]C(=O)C([O]2)C2[O][SbH]4([O]C(=O)C([O]4)C1[O]3)[O]C2=O", "note": "[antimonyl] (10 µM)", "SARS-CoV-2 infection rate": "99.5% (inactive)"}, {"smiles": "Cn1cc(-c2cnc3ccc4ccc(CS(=O)(=O)NCc5ccccn5)cc4c(=O)c3c2)cn1", "note": "(10 µM)", "SARS-CoV-2 infection rate": "106% (inactive)"}, {"smiles": "Cc1c(F)cc(C(=O)NC2CC2)cc1-c1c(F)cn2c(C(C)(C)C)nnc2c1F", "note": "(10 µM)", "SARS-CoV-2 infection rate": "108% (inactive)"}, {"smiles": "CC(/C=C1\\SC(=S)N(CC(=O)O)C1=O)=C\\c1ccccc1", "note": "[epalrestat] (10 µM)", "SARS-CoV-2 infection rate": "106% (inactive)"}, {"smiles": "CCN(CC)C(=O)/C(C#N)=C/c1cc(O)c(O)c([N+](=O)[O-])c1", "note": "[entacapone] (10 µM)", "SARS-CoV-2 infection rate": "102% (inactive)"}, {"smiles": "CC(=O)Oc1cc2c(s1)CCN(C(C(=O)C1CC1)c1ccccc1F)C2", "note": "(stereo unspecified) [prasugrel] (10 µM)", "SARS-CoV-2 infection rate": "108% (inactive)"}, {"smiles": "O=C(O)CC1CC(c2ccccc2)=NO1", "note": "(stereo unspecified) (10 µM)", "SARS-CoV-2 infection rate": "116% (inactive)"}, {"smiles": "O=C(NCc1ccccc1)c1csc(Nc2ccncn2)n1", "note": "[thiazovivin] (0.833333 µM)", "SARS-CoV-2 infection rate": "99% (inactive)"}, {"smiles": "CC(=O)c1ccc2c(c1)N(CCCN(C)C)c1ccccc1S2", "note": "[acepromazine] (10 µM)", "SARS-CoV-2 infection rate": "104% (inactive)"}, {"smiles": "Cc1ccccc1C(OCCN(C)C)c1ccccc1", "note": "(stereo unspecified) [orphenadrine] (10 µM)", "SARS-CoV-2 infection rate": "87% (inactive)"}, {"smiles": "O=C(NCC(=O)N1CCCC1)Nc1ccc2cnccc2c1", "note": "(10 µM)", "SARS-CoV-2 infection rate": "98% (inactive)"}, {"smiles": "CCC(=O)OCC(=O)[C@@]1(OC(=O)CC)[C@@H](C)C[C@H]2[C@@H]3CCC4=CC(=O)C=C[C@]4(C)[C@@]3(F)[C@@H](O)C[C@@]21C", "note": "(10 µM)", "SARS-CoV-2 infection rate": "104% (inactive)"}, {"smiles": "NC[C@H]1O[C@H](O[C@H]2[C@H](O)[C@@H](O[C@H]3O[C@H](CO)[C@@H](O)[C@H](N)[C@H]3O)[C@H](N)C[C@@H]2N)[C@H](N)C[C@@H]1O", "note": "[tobramycin] (10 µM)", "SARS-CoV-2 infection rate": "113% (inactive)"}, {"smiles": "O=C[C@H](O)[C@@H](O)[C@H](O)CO", "note": "[xylose] (10 µM)", "SARS-CoV-2 infection rate": "108% (inactive)"}, {"smiles": "CCCCCCCCCCCCCCCC[N+](C)(C)CCN(Cc1ccc(OC)cc1)c1ncccn1", "note": "[thonzonium] (10 µM)", "SARS-CoV-2 infection rate": "122% (inactive)"}, {"smiles": "Cc1[nH]c2ccc(F)cc2c1-c1nc2c3cccnc3c3ncccc3c2[nH]1", "note": "(10 µM)", "SARS-CoV-2 infection rate": "102% (inactive)"}, {"smiles": "CC[C@H]1OC(=O)[C@H](C)[C@@H](O[C@H]2C[C@@](C)(OC)[C@@H](O)[C@H](C)O2)[C@H](C)[C@@H](O[C@@H]2O[C@H](C)C[C@H](N(C)C)[C@H]2O)[C@](C)(O)C[C@@H](C)CN(C)[C@H](C)[C@@H](O)[C@]1(C)O", "note": "[azithromycin] (10 µM)", "SARS-CoV-2 infection rate": "98.5% (inactive)"}, {"smiles": "CC(=O)O[C@H]1C[C@@]2(C)[C@@H](C[C@@H](O)[C@H]3[C@@]4(C)CC[C@@H](O)[C@@H](C)[C@@H]4CC[C@@]32C)/C1=C(\\CCC=C(C)C)C(=O)O", "note": "[fusidic-acid] (10 µM)", "SARS-CoV-2 infection rate": "98% (inactive)"}, {"smiles": "CN1C[C@H](C(=O)N[C@]2(C)O[C@@]3(O)[C@@H]4CCCN4C(=O)[C@H](Cc4ccccc4)N3C2=O)C[C@@H]2c3cccc4[nH]cc(c34)C[C@H]21", "note": "[dihydroergotamine] (10 µM)", "SARS-CoV-2 infection rate": "104% (inactive)"}, {"smiles": "C=CCSCC1Nc2cc(Cl)c(S(N)(=O)=O)cc2S(=O)(=O)N1", "note": "(stereo unspecified) [althiazide] (10 µM)", "SARS-CoV-2 infection rate": "98% (inactive)"}, {"smiles": "NC[C@@](O)(c1ccc(Cl)cc1)c1ccc(-c2cn[nH]c2)cc1", "note": "(10 µM)", "SARS-CoV-2 infection rate": "108% (inactive)"}, {"smiles": "CN1c2cc3c(cc2N=C(c2ccc(C(=O)O)cc2)c2ccccc21)C(C)(C)CCC3(C)C", "note": "(0.833333 µM)", "SARS-CoV-2 infection rate": "107% (inactive)"}, {"smiles": "CC(O)CC(=O)O", "note": "(stereo not drawn) [beta-hydroxybutyrate] (10 µM)", "SARS-CoV-2 infection rate": "116% (inactive)"}, {"smiles": "O=C(O)Cn1c(C(=O)Nc2nc(-c3ccccc3Cl)cs2)cc2ccccc21", "note": "(10 µM)", "SARS-CoV-2 infection rate": "93% (inactive)"}, {"smiles": "O=C(NOCCO)c1ccc2cncn2c1Nc1ccc(I)cc1F", "note": "(0.833333 µM)", "SARS-CoV-2 infection rate": "121% (inactive)"}, {"smiles": "COC(=O)N[C@H](C(=O)N1CCC[C@H]1c1nc(-c2ccc3c(c2)O[C@@H](c2ccccc2)n2c-3cc3cc(-c4c[nH]c([C@@H]5CCCN5C(=O)[C@@H](NC(=O)OC)C(C)C)n4)ccc32)c[nH]1)C(C)C", "note": "[elbasvir] (10 µM)", "SARS-CoV-2 infection rate": "120% (inactive)"}, {"smiles": "O=C(Oc1ccc([N+](=O)[O-])cc1)N1CCC(C(O)(c2ccc3c(c2)OCO3)c2ccc3c(c2)OCO3)CC1", "note": "(10 µM)", "SARS-CoV-2 infection rate": "103% (inactive)"}, {"smiles": "CC(=O)Oc1ccccc1C(=O)Nc1ncc([N+](=O)[O-])s1", "note": "[nitazoxanide] (10 µM)", "SARS-CoV-2 infection rate": "88% (inactive)"}, {"smiles": "CN1CCCC(n2nc(Cc3ccc(Cl)cc3)c3ccccc3c2=O)CC1", "note": "(stereo unspecified) [azelastine] (10 µM)", "SARS-CoV-2 infection rate": "72% (inactive)"}, {"smiles": "CC[N+](C)(CC)CCC[n+]1c(-c2ccccc2)c2cc(N)ccc2c2ccc(N)cc21", "note": "[propidium-iodide] (10 µM)", "SARS-CoV-2 infection rate": "93.5% (inactive)"}]}]}
